Compound activity as filed in PubChem BioAssay.
D1 PAM: potentiators of human D1 dopamine receptor; P21728; AID 504651; actives 0.036% (n = 360,000); HEK293 TREx D1 cells, calcium flux, dopamine EC20 potentiation; potentiation, % at 10 µM; in the data active = potentiation above about 30%; note: 0% is about no effect
Target sequence (P21728 whole entry, looked up): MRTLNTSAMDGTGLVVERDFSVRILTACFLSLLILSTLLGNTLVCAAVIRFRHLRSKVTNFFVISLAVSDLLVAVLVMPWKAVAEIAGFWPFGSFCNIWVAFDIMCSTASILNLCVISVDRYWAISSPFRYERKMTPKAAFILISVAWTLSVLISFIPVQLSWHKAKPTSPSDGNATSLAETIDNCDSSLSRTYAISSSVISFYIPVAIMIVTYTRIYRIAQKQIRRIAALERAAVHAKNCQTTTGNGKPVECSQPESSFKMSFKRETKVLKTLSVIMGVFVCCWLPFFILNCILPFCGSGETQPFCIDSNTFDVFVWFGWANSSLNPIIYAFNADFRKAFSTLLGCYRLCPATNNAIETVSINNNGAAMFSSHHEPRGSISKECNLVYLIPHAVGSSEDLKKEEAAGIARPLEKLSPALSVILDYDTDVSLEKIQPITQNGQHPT
D1 agonist: activates the human D1 dopamine receptor | P21728 | HEK293 T-REx D1 cells, calcium flux, agonist mode | activation, % at 2 µM | actives 1% (n = 360,000) | AID 504660; in the data active = activation above about 30%; note: 0% is about no effect
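Agonism was scored from calcium flux recorded over 180 s (1 read/s) after pintool compound addition, following a 10-cycle baseline. Cells were inducible force-coupled HEK293 TREx D1, plated overnight at 30 C and loaded with no-wash calcium dye.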
DRD3 antagonist: D3 dopamine receptor (human) antagonism; D3R cells, DiscoveRx beta-arrestin luminescence, antagonist mode; active compounds read low; max response, negative = inhibition, %; actives 2.5% (n = 360,000); AID 652054; in the data active = max response below about -50%; note: % is set by controls: 0 for no effect and ±100 for the full control effect
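Cells expressing the human receptor were seeded at 1500 cells/well, incubated overnight at 37 degrees C in 5% CO2, then exposed to library compounds with dopamine controls for 90 minutes at 37 degrees C before luminescent detection.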
D1 antag: human D1 dopamine receptor antagonism; P21728; HEK293 TREx D1 cells, calcium flux, dopamine EC80; active compounds read low; activity change, negative = inhibition, % at 10 µM; actives 3.2% (n = 360,000); in the data active = activity change below about -30%; note: % is set by controls: 0 for no effect and ±100 for the full control effect
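Allosteric or orthosteric antagonism assessed as attenuation of the calcium response to EC80 dopamine, added 180 s after compound, in induced HEK293 Trex D1 cells loaded with no-wash calcium dye.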
D3 ag: agonists of human D3 dopamine receptor. D3R DiscoveRx beta-arrestin cells, luminescence, 90 min. max activation, %. actives 0.58% (n = 410,000). AID 652048; in the data active = max activation above about 30%; note: 0% is about no effect
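Agonist-mode cell screen: cells plated at 1500/well and incubated overnight at 37 °C, then exposed to library compounds for 90 min at 37 °C. Detection reagent was added for 30–60 min at room temperature, and luminescence was read.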
Starred values were filed as active, the others as inactive; ? = inconclusive; . = not tested or not shown; ! = not confirmed by another sample. Only some compounds are listed: those with a hit (about 6.1% of all), similar ones and a draw of the others.

SMILES	D1 PAM	D1 agonist	DRD3 antagonist	D1 antag	D3 ag
CCCCOc1ccc(S(=O)(=O)Nc2cccnc2)cc1	-1	23	39	-37*	17
COc1ccc(-n2c3c(c(=O)[nH]c2=O)C(NC(=O)c2ccccc2Cl)(C(F)(F)F)C(=O)N3)cc1 (stereo not given)	-3	1	.	6	-1
CCc1ccc(NC(=S)NCc2cccnc2)cc1	-2	1	-6	3	2
O=C(c1[nH]c(C(F)(F)F)nc1-c1ccccc1)N1CCCN(Cc2ccc(F)cc2)CC1	.	.	29	.	6
CC(=O)Nc1cccc(-c2ccnc3c2CC(C(=O)NCc2cccc(Cl)c2)O3)c1 (stereo not given)	.	.	0	.	-10
Cn1c(Cn2nnc3ccccc32)nnc1SCC(=O)N1c2ccccc2Sc2ccccc21	1	8	-55*	-1	-22
Cn1c(-c2ccccc2)c(Sc2ccccc2)c2cc(-c3ccc4cc[nH]c4c3)ccc21	.	.	-3	.	0
Cc1ccc(N2C(=O)N(CC(=O)N(C)Cc3ccccc3)C(=O)C2C)cc1 (stereo not given)	-1	39*	-7	-55*	18
Cc1ccc(N2CCN(C(=O)c3cn(C)c4ccc(S(=O)(=O)N5CCC(C)CC5)cc4c3=O)CC2C)cc1 (stereo not given)	-1	3	.	6	0
CC(=O)Nc1ccc(S(=O)(=O)Nc2cccc(N(C)S(C)(=O)=O)c2)cc1	-5	1	0	-26	2
CN(CCCCOc1ccc(F)cc1)Cc1ccccc1	-7	3	-83*	2	-28
CC(CN(C)Cc1ccccc1)OC(=O)c1cccc(F)c1 (stereo not given)	-1	3	-60*	-4	-33
COc1ccc(CCNC(=O)c2oc(=O)c3ccccc3c2-c2ccccc2)cc1OC	0	2	.	-24	6
O=C1NC[C@H](CCCCN2CCN(CCc3ccc(O)cc3)C(=O)C2=O)N(CCC2CCCCC2)C1=O	.	.	17	.	5
CCOC(=O)Cn1c(COc2ccccc2OC)[n+](C)c2ccccc21	.	.	-7	.	-6
Cc1sc(NC(=O)C2CCCCC2C(=O)O)c(C(N)=O)c1C (stereo not given)	-1	1	-6	-37*	-14
CC(C)c1ccc(NS(=O)(=O)c2ccc3[nH]cc(C(=O)NCC4CCCO4)c(=O)c3c2)cc1 (stereo not given)	-1	15	.	14	0
COc1ccccc1C(O)c1ncc(-c2ccccc2C)[nH]1 (stereo not given)	.	.	24	.	0
O=C(COc1ccc(Cl)cc1)N1CCN(c2ccc([N+](=O)[O-])c(N3CCCCC3)c2)CC1	-2	3	21	-31*	-3
CCc1ccc(NC(=O)Cn2cnc3sc(C)c(S(=O)(=O)N4CCN(c5ccccc5OC)CC4)c3c2=O)cc1	-1	1	.	-2	4
Cc1nc(-c2ccc(Cl)cc2)sc1CCNC(=O)c1cccs1	-5	2	.	-2	-17
O=C(Nc1ccn(CCCNCc2cccc3ccccc23)c(=O)n1)OCc1ccccc1	.	.	-51*	.	-14
CC(=O)c1ccc(OCC(C)Oc2ccc(C#N)cc2)cc1 (stereo not given)	-3	22	-6	3	-10
Cn1c2cc(C#N)sc2c2cnn(Cc3ccccc3F)c(=O)c21	0	0	.	12	.
CCOc1ccc(N2C(=O)N(Cc3ccc(C)cc3C)c3ccccc3S2(=O)=O)cc1	5	4	.	7	-19
SMILES	D1 PAM	D1 agonist	DRD3 antagonist	D1 antag	D3 ag
CCOC(=O)c1ccc(NC(=O)CSc2ccc(-c3sc(C)nc3C)nn2)cc1	-1	1	.	-42*	0
CN(CC(=O)Nc1ccc(Cl)c(C(F)(F)F)c1)C(=O)c1ccc(OCC2CCCO2)cc1 (stereo not given)	-20	3	-2	-49*	2
O=C(NCc1ccccc1)c1ccc2c(=O)n(CCCN3CCCC3=O)c(=S)[nH]c2c1	-6	0	-52*	6	2
COc1cccc(CNC(=O)c2cc(C)nc3c2c(C)nn3-c2cccc(F)c2)c1	-2	33*	.	-8	27
COc1ccccc1OC(C)C(=O)Nc1cccc(-c2nc3ccccc3o2)c1 (stereo not given)	-1	32*	.	-8	3
Cc1ccc(-n2ncc(C(=O)Nc3ccc(Cl)cc3)c2C2CCNCC2)cc1C	3	2	-2	-44*	6
CCc1ccc(C(=O)COC(=O)C(Cc2ccccc2)NC(=O)C2CCC(C)CC2)cc1 (stereo not given)	-6	6	-1	-31*	3
COc1ccc(Cc2nnc(NC(=O)c3ccc(OC)c(OC)c3)s2)cc1OC	-4	4	7	-19	42*
O=C(O)C(Cc1ccccc1)n1cccc1 (stereo not given)	1	3	11	-42*	3
Cc1cccc(-n2cc(-c3ccccc3)c3c(=O)[nH]cnc32)c1	-8	-1	11	-45*	5
COc1ccc(-c2cc(CNc3nc(NCc4ccccc4OC)nc4ccsc34)on2)cc1	.	.	24	.	6
C[C@H](CO)N1C[C@H](C)[C@@H](CN(C)C(=O)Nc2ccc(C(F)(F)F)cc2)Oc2ccc(NS(=O)(=O)c3cccs3)cc2C1=O	.	.	12	.	30*
Cc1ccc(SCc2nn(C)c(Cl)c2C=O)cc1	0	1	-1	2	-1
COc1cc(C(=O)ON=C2C=C(C)C(=O)C(C)=C2)cc(OC)c1OC	0	1	-7	11	-8
N#Cc1cc(N)c(Nc2ccccc2)cc1C#N	-11	10	?	-41*	-11
CCCCCCCCCC[n+]1cccc(C(=O)N(CC)CC)c1	2	1	-5	-6	-4
CC(C)C[C@@]12C(=O)N(c3cccc(Br)c3)C(=O)N1[C@H](c1ccc(F)cc1)[C@@H]1C(=O)N(C3CCCCC3)C(=O)[C@@H]12	-6	1	50	8	51*
CCC1CCCCN1CCCNC(=O)c1sc2nc(C)cc(C)c2c1-n1cccc1 (stereo not given)	-2	-1	.	6	-8
COc1ccc2nc(SCC(=O)NC3(C#N)CCCCC3)[nH]c2c1	2	0	7	-4	-3
O=C(Nc1ccc(C(F)(F)F)cc1)N1CCC(N2CCCCC2)CC1	-2	14	.	8	-12
O=C(Nc1ccc(C(F)(F)F)cc1)c1ccccc1	-12	1	-20	-49*	-4
O=C1C2CCCCC2C(=O)N1c1ccc(NC2CCN(Cc3ccccc3)CC2)c([N+](=O)[O-])c1 (stereo not given)	7	1	-17	4	-17
CCOc1ccc2oc(C(=O)NNC(=O)c3csc(N4CCOCC4)n3)c(C)c2c1	-17	2	2	-38*	3
C=CCN1C(=O)C(=Cc2ccc3c(c2)CCC3)SC1=S	.	.	-10	.	-10
Cc1cccc(NC(=O)Cn2c(=O)oc3cc(S(=O)(=O)NCc4ccccc4)ccc32)c1	-4	4	.	-35*	3
Cn1ccc(C(=O)Nc2ccc(Br)cc2Br)n1	-16	1	-3	-43*	-1
